In PubChem BioAssay AID489025 (Southern Research Specialized Biocontainment Screening …, 2010):
Screen size: about 2,300 compounds; about 790 (34%) were called active. No rule for the calls is given here. The list shows a part of the results. Potency and affinity values are given separately.

Experiment: THP-1 cell cytotoxicity, dose response, cytotoxicity control for non-replicating M. tuberculosis project (AID 489025)
Conditions: THP-1 cell viability; series mostly up to 40 µM; viability: at the top concentration

| SMILES | viability |
| --- | --- |
| COc1ccc(Cl)cc1N=Cc1c(O)c2ccccc2oc1=O | 103% (inactive) |
| COc1ccc(OC(=O)c2cc3cc(Cl)ccc3oc2=O)cc1 | 111% (inactive) |
| Cc1ccc(NC(=O)CO/N=C/c2ccc(N(C)C)cc2)cc1 | 86.2% (inactive) |
| COc1ccc(CC(=O)OCC(=O)Nc2ccc(Br)cc2)cc1 | 106% (inactive) |
| O=C(COC(=O)c1ccc([N+](=O)[O-])s1)Nc1ccc(Cl)cn1 | 81.6% (inactive) |
| O=C(Nc1ccccc1F)c1ccc(Br)o1 | 97.4% (inactive) |
| O=C(Nc1nnc(-c2ccc(Br)cc2)o1)C1=COCCO1 | 102% (inactive) |
| Cc1ccc(CCC(=O)Nc2ccccc2F)s1 | 89.1% (inactive) |
| O=C(Nc1nnc(-c2ccc(Br)cc2)o1)c1ccco1 | 96.8% (inactive) |
| Cc1cccc(NC(=O)COc2ccc(Br)cc2)n1 | 107% (inactive) |
| O=C(Nc1nnc(-c2ccco2)o1)c1cccc2ccccc12 | 75% (inactive) |
| Cc1ccccc1C(=O)Nc1nnc(-c2ccco2)o1 | 76.2% (inactive) |
| Fc1ccc(COc2ccc(-c3nnco3)cc2)cc1 | 100% (inactive) |
| Cc1ccc(C(=O)OCC(=O)N2CCCCCC2)c(O)c1 | 118% (inactive) |
| COc1ccc(-c2nc3ccc(C)cc3c(=O)o2)cc1OC | 89.8% (inactive) |
| CC1(C)CC(=O)C(C2NCCc3ccccc32)=C(O)C1 (stereo not given) | 109% (inactive) |
| C/C(CC(=O)Nc1ccc(C)c(Cl)c1)=N\NC(=O)c1ccco1 | 88.2% (inactive) |
| CCOC(=O)c1cc(COc2cc(Cl)cc(Cl)c2)on1 | 101% (inactive) |
| Cc1nc2ccc(NC(=O)c3ccc([N+](=O)[O-])cc3[N+](=O)[O-])cc2s1 | 95.8% (inactive) |
| CCOc1ccc(NC(=O)CCC(=O)N/N=C/c2ccc([N+](=O)[O-])s2)cc1 | 90.2% (inactive) |
| COc1cccc2cc(C(=O)NCc3ccc(F)cc3)c(=N)oc12 | 104% (inactive) |
| CC1Cc2cc(/C=C3/SC(=S)NC3=O)ccc2O1 (stereo not given) | 81.9% (inactive) |
| CC(C)(O)C#Cc1ccc(C(=O)Nc2ccc3c(c2)OCO3)s1 | 88.2% (inactive) |
| CC(C)n1c(=S)[nH]c2ccccc2c1=O | 94.6% (inactive) |

| SMILES | viability |
| --- | --- |
| CCC(C)(C)NC(=O)c1ccc(Br)o1 | 106% (inactive) |
| O=C(Nc1ccccc1)c1ccc(Br)o1 | 73.2% (inactive) |
| CCOC(=O)COc1ccc(C(=O)NC2CCCCC2)cc1 | 111% (inactive) |
| O=C(O)c1ccccc1C(=O)NNc1ccc(Cl)cc1 | 120% (inactive) |
| COc1ccc(C(=O)NN/C(C)=C/C(=O)c2ccccc2)cc1 | 95.9% (inactive) |
| O=C(NNc1ccc([N+](=O)[O-])cc1)c1ccccc1Cl | 100% (inactive) |
| O=C(O)c1ccccc1C(=O)NNc1ccc(F)cc1 | 118% (inactive) |
| O=C(COC(=O)C1CCCCC1)Nc1ccccc1OC(F)F | 109% (inactive) |
| NC(=O)/C(=N\OC(=O)c1ccco1)c1nc(-c2ccc(Br)cc2)cs1 | 104% (inactive) |
| O=C(OCc1cccc(F)c1)c1ccc2c(=O)n3c(nc2c1)CCC3 | 98.6% (inactive) |
| Cc1ccc(/C=C2/C(=O)NC(=O)N(CCc3ccc(F)cc3)C2=O)s1 | 112% (inactive) |
| Cc1ccc(NC(=O)CN(C)C2CCCCC2)cc1Br | 94.8% (inactive) |
| O=C(OCCCCN1C(=O)c2ccccc2C1=O)c1ccc(Br)o1 | 89.2% (inactive) |
| Nn1c(SCCOc2ccc(Cl)cc2)nnc1-c1cccnc1 | 82.1% (inactive) |
| O=C(Nc1nc2ccccc2n1CCN1CCCC1)c1ccc(Cl)cc1 | 79% (inactive) |
| Cc1ccc(CC(=O)Nc2ccc(Cl)cn2)cc1 | 106% (inactive) |
| Cn1[nH]c(-c2ccccc2)c(/C=N/O)c1=O | 111% (inactive) |
| Clc1ccc(Cc2nnc(-c3cccs3)o2)cc1 | 104% (inactive) |
| c1cncc(-c2noc(CC3CCCCC3)n2)c1 | 97% (inactive) |
| CCOC(=O)C(=NCCOC)NNc1cc(Cl)ccc1Cl | 92.8% (inactive) |
| CCOc1cccc2cc(C(=O)NCc3ccccc3)c(=N)oc12 | 113% (inactive) |
| CCc1c(C)c2ccc(OCC(=O)OC)cc2oc1=O | 118% (inactive) |
| Cc1cccc2nc(-c3cccnc3)c(NCCC(C)C)n12 | 76.1% (inactive) |
| CSc1nn(-c2ccc(C(=O)OCC(=O)NC(=O)NC(C)C)cc2)c(=S)s1 | 98.3% (inactive) |

| SMILES | viability |
| --- | --- |
| CC(=O)Oc1c(-c2ccco2)oc2ccccc2c1=O | 82.7% (inactive) |
| O=C(Oc1cccc([N+](=O)[O-])c1)c1ccc2c(=O)n3c(nc2c1)CCC3 | 116% (inactive) |
| CCOC(=O)COn1c(-c2cccc(Cl)c2)nc2ccc([N+](=O)[O-])cc21 | 86.9% (inactive) |
| O=c1c2cc(Cl)ccc2nc(-c2ccccc2Cl)n1O | 113% (inactive) |
| N/C(=N\OC(=O)c1cccc(Br)c1)c1ccc([N+](=O)[O-])cc1 | 102% (inactive) |
| O=[N+]([O-])c1ccc2nc(SCc3cn4cc(Cl)ccc4n3)[nH]c2c1 | 99.3% (inactive) |
| Cc1nc2ccc(Cl)cc2nc(C)/c1=N\O | 110% (inactive) |
| O=c1c2c([N+](=O)[O-])cc([N+](=O)[O-])cc2sn1-c1ccc(Br)cc1 | 90.1% (inactive) |
| CC(=O)c1cc2c(ccc3ccccc32)oc1=O | 110% (inactive) |
| CCOc1ncccc1C(=O)OCC(=O)N1CCc2ccccc21 | 95.2% (inactive) |
| C=C(C)C1CC=C(C)/C(=N/NC(=O)CNc2ccc(OCC)cc2)C1 (stereo not given) | 92% (inactive) |
| CC(C)OC(=O)c1c2c(n3ccccc13)C(=O)c1ccccc1C2=O | 83.2% (inactive) |
| COc1cc(C(=O)ON=C2C=C(C)C(=O)C(C)=C2)cc(OC)c1OC | 71.2% (inactive) |
| COc1ccc(CCNc2cc(-c3ccccc3)nc3ncnn23)cc1 | 79.6% (inactive) |
| Cc1nn2c(NCCN(C)C)c3c(nc2c1-c1ccccc1)CCCC3 | 71% (inactive) |
| COc1cccc(C(=O)OCn2nnc3ccccc3c2=O)c1OC | 88.7% (inactive) |
| O=C(OCn1nnc2ccccc2c1=O)c1ccc(Br)o1 | 101% (inactive) |
| Cc1cccc(Cn2ccc(NC(=O)c3ccc4c(c3)OCO4)n2)c1 | 94.6% (inactive) |
| Cc1ccc(NC(=O)COC(=O)CCc2c[nH]c3ccccc23)cc1[N+](=O)[O-] | 97.8% (inactive) |
| O=C(NCCC1=CCCCC1)c1ccc(F)cc1 | 86.6% (inactive) |
| Cc1ccc(NC(=O)CNc2ccc(OC(C)C)cc2)cc1 | 93.2% (inactive) |
| Cc1ccc(NC(=O)COCC(=O)Nc2ccc(C)cc2)cc1 | 121% (inactive) |
| COc1ccc(C(=O)C2CCCN(C(=O)c3ccc(CSC)o3)C2)cc1F (stereo not given) | 106% (inactive) |
| CSc1ccc(C(=O)C2CCCN(Cc3cc4ccccc4[nH]3)C2)cc1 (stereo not given) | 79.9% (inactive) |

| SMILES | viability |
| --- | --- |
| COC(=O)c1ccccc1NC(=O)C1CC(c2ccc(F)cc2)=NO1 (stereo not given) | 73.4% (inactive) |
| CC(=O)OCCN(C)c1cc(SC(C)C)c2nonc2c1[N+](=O)[O-] | 102% (inactive) |
| CCCNC(=O)COC(=O)c1cc2c(=O)n3ccccc3nc2s1 | 103% (inactive) |
| Cc1csc(=Nc2cccnc2)n1CC1CCCCC1 | 80.9% (inactive) |
| Cc1ccc2c(CC(=O)OCC(=O)Nc3ccc(Cl)cn3)coc2c1 | 118% (inactive) |
| O=C(Oc1ccccc1)c1cc2ccccc2o1 | 136% (inactive) |
| CCc1ccc(OCCCC(=O)Nc2nccs2)cc1 | 90.2% (inactive) |
| COc1ccc(NC(=O)CO/N=C2/CCCc3nonc32)c(OC)c1 | 103% (inactive) |
| Cc1cc(C(=O)COc2cccc3cccnc23)c(C)n1C | 108% (inactive) |
| O=C(Oc1ccccc1Cl)c1ccc2c(=O)n3c(nc2c1)CCC3 | 103% (inactive) |
| O=C(Oc1cccc2cccnc12)c1cccc([N+](=O)[O-])c1 | 109% (inactive) |
| O=C(Oc1cccc2cccnc12)c1cccc(-n2cnnn2)c1 | 97.8% (inactive) |
| S=c1[nH]c2ccccc2o1 | 110% (inactive) |
| O=C1CC(N2CCN(Cc3ccccc3)CC2)C(=O)N1CCc1ccccc1 (stereo not given) | 104% (inactive) |
| O=C1C=CC(=O)N1N(c1ccccc1)c1ccccc1 | 94.9% (inactive) |
| Cc1c(C(=O)NNC(=O)c2csc(N3CCOCC3)n2)oc2ccccc12 | 97.8% (inactive) |
| COC(=O)C1=C(C(=O)OC)C(c2cc(Cl)ccc2O)c2sc(=O)[nH]c2S1 (stereo not given) | 113% (inactive) |
| O=c1oc2ccccc2c2c1nnn2CCO | 93.3% (inactive) |
| Clc1ccc(-c2ccc(CNCc3ccccn3)o2)cc1 | 74.1% (inactive) |
| c1ccc(-c2nc(NCCCn3ccnc3)c3ccccc3n2)cc1 | 89.2% (inactive) |
| Fc1ccc(-c2ccc(CNCc3ccccn3)o2)cc1Cl | 83.4% (inactive) |
| Cc1ccc(-c2cc(C(F)(F)F)n3nc(C(=O)NCCCn4ccnc4)cc3n2)cc1C | 113% (inactive) |
| Clc1cccc(-c2ccc(CNCc3ccccn3)o2)c1 | 114% (inactive) |
| O=C(NCCC1=CCCCC1)c1ccc(Br)o1 | 92.7% (inactive) |

| SMILES | viability |
| --- | --- |
| CC(=O)c1cccc(NC(=O)C2COc3ccccc3O2)c1 (stereo not given) | 87.6% (inactive) |
| CCCc1cc(=O)n2[nH]c(C)c(-c3ccccc3)c2n1 | 79.2% (inactive) |
| Cc1ccc(C(=O)CCNc2ccc(Br)cc2)o1 | 120% (inactive) |
| CC(=O)n1cc(/C=C2/N=C(c3ccccc3)OC2=O)c2ccccc21 | 127% (inactive) |
| CCCOC(=O)c1ccc(-c2ccc(C=O)o2)cc1 | 114% (inactive) |
| Cc1cccc(C)c1N1C(=O)CC(N2CCSCC2)C1=O (stereo not given) | 104% (inactive) |
| Cc1ccc(-c2noc(CCC(=O)Nc3cccc(C#N)c3)n2)cc1 | 91.4% (inactive) |
| O=C(COC(=O)c1cccc([N+](=O)[O-])c1)NCc1cccs1 | 129% (inactive) |
| CCCOC(=O)c1ccc(NC(=O)Cc2cccs2)cc1 | 103% (inactive) |
| COC(=O)N/N=C/c1ccc([N+](=O)[O-])s1 | 74.3% (inactive) |
| CCOC(=O)N/N=C\c1ccc([N+](=O)[O-])s1 | 75.6% (inactive) |
| C/C(Cn1nnc([N+](=O)[O-])n1)=N\NC(=O)c1ccncc1 | 80.4% (inactive) |
| Brc1c(CSc2nncc3ccccc23)nc2ccccn12 | 88.4% (inactive) |
| CCN(CC)c1ccc2cc(C(=O)NCc3ccc(F)cc3)c(=N)oc2c1 | 72.3% (inactive) |
| O=c1oc2ccccc2nc1/C=C(\O)c1ccc(Br)cc1 | 96.4% (inactive) |
| C/C(=N/NC(=O)c1ccco1)c1ccc(Br)s1 | 71.9% (inactive) |
| CC(C)(C)NCC1(CO)SC(N)=NC1=O (stereo not given) | 103% (inactive) |
| COc1n[nH]c(C(=O)Nc2cc(F)ccc2C)c1[N+](=O)[O-] | 95.2% (inactive) |
| O=C(C/C=N\OCc1ccc([N+](=O)[O-])cc1)Nc1ccc(F)cc1F | 104% (inactive) |
| CCc1cc2c3c(c1)C(C)CC(C)(C)N3C(=O)/C2=C1\SC(=O)NC1=O (stereo not given) | 91.8% (inactive) |
| O=C(COC(=O)COc1ccc(Nc2ccccc2)cc1)NCc1ccco1 | 112% (inactive) |
| COc1ccccc1N1CCN(C(=O)c2ccc([N+](=O)[O-])s2)CC1 | 79.4% (inactive) |
| COC(=O)CC(=O)N1CCN(c2ccc(Cl)c(Cl)c2)CC1 | 98.6% (inactive) |
| CC(C)(C)c1ccc(OCCCC(=O)NC2=NCCS2)cc1 | 83.3% (inactive) |
